Results filed as inconclusive are left out. Where a call stands in place of a potency, no number is given. The source made the active and inactive calls. The call rests on the fitted dose curve; in most records, active means well fitted curve in the direction sought with a large enough effect; inconclusive means small, poorly fitted or top-dose-only effect, or another doubt; inactive means no such curve, though single readings can be large; an effect the other way counts as inactive or inconclusive. Where a SMILES comes first, the peptide text is derived from it. Bridges are numbered along the chain shown (N, C = ends). [ ]: non-standard residue; d: D form. The star is where a group is joined. X1 = CC[C@@H](C)[C@@H](N)C1=N[C@H](C(=O)*)CS1; d(aIle) = CC[C@H](C)[C@@H](N)C(=O)O; dOrn = NCCC[C@@H](N)C(=O)O
experiment: qHTS Assay for Identifying Gametocytocidal Compounds (AID 743244);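 further: actives lower the fluorescent signal which means gametocytes are killed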; details: P. falciparum 3D7 stage III-V gametocytes, alamarBlue, 72 h; max response: active compounds read low
Method in brief: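 Late gametocytes (III–V), P. falciparum 3D7; 72 h drug, then 24 h alamarBlue; resazurin reduction read by fluorescence.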

SMILES	max response
N[C@H](CC(=O)O)C(=O)O	2.16% (inactive)
O=P(O)(O)OC[C@H]1O[C@](O)(COP(=O)(O)O)[C@@H](O)[C@@H]1O	2.17% (inactive)
C=C1c2c(Cl)ccc(O)c2C(O)=C2C(=O)[C@]3(O)C(O)=C(C(N)=O)C(=O)[C@@H](N(C)C)[C@@H]3[C@@H](O)[C@H]12	2.94% (inactive)
Cc1cc(C)c(NC(=O)C[C@H](CC(=O)O)c2cccc3ccccc23)c(C(=O)N2CCC3(CCCC3)CC2)c1	-8.09% (inactive)

experiment: qHTS assay to identify small molecule inhibitors of chordoma cells - UCH-1 (AID 1259355); details: UCH-1 chordoma viability, CellTiter-Glo, 48 h, combination, with auranofin plus four topoisomerase inhibitors; series mostly up to 46.1 µM; further: nearly all actives have a fitted effect of over 55% in size
Method in brief: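 A 48hr growth-inhibition format: each drug tested at 15 concentrations together with added auranofin, camptothecin, doxorubicin, rubitecan and topotecan, with cell viability quantified as CellTiter-Glo luminescence.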

SMILES	Potency
O=P(O)(O)OC[C@H](O)CO	inactive
NC[C@@H]1CC[C@@H](N)[C@@H](O[C@H]2[C@H](O)[C@@H](O[C@H]3O[C@H](CO)[C@@H](O)[C@H](N)[C@H]3O)[C@H](N)C[C@@H]2N)O1	inactive
N=C(N)n1cccn1	inactive
CCOC(=O)c1cc(-c2ccccc2)nc2ccc(C)cc12	inactive
CC(C)(C)NCC(O)c1ccc(O)c(CO)n1 (centres undefined)	inactive
CC[C@@H](C)[C@@H](N)C1=N[C@H](C(=O)N[C@@H](CC(C)C)C(=O)N[C@@H](CCC(=O)O)C(=O)N[C@@H](C(=O)N[C@@H]2CCCCNC(=O)[C@@H](CC(N)=O)NC(=O)[C@@H](CC(=O)O)NC(=O)[C@@H](Cc3cnc[nH]3)NC(=O)[C@@H](Cc3ccccc3)NC(=O)[C@@H]([C@H](C)CC)NC(=O)[C@@H](CCCN)NC2=O)[C@@H](C)CC)CS1 (X1-LE[d(aIle)][dK][dOrn][dI][dF][dH][dD][dN]; lactam 4-C)	inactive
CC1CCC(NC(=O)N(CCCl)N=O)CC1 (centres undefined)	inactive
NC(=O)CC[C@@H]1NC(=O)[C@H](Cc2ccccc2)NC(=O)[C@H](Cc2ccc(O)cc2)NC(=O)[C@@H](N)CSSC[C@@H](C(=O)N2CCC[C@H]2C(=O)N[C@@H](CCCN=C(N)N)C(=O)NCC(N)=O)NC(=O)[C@H](CC(N)=O)NC1=O	inactive
O=C(O)COc1ccccc1/C=N/NC(=O)c1ccncc1	inactive
CCCCC[C@H](O)/C=C/[C@H]1[C@H](O)CC(=O)[C@@H]1C/C=C\CCCC(=O)O	inactive
CCCCCCCCCCCCCCCCCC[N+](C)(C)CCC[Si](OC)(OC)OC	inactive
NC(=O)Oc1ccc(Cc2ccccc2)cc1	inactive
C(=C\c1ccncc1)/c1ccccc1	inactive
FCOC(C(F)(F)F)C(F)(F)F	inactive
Cc1c(Cl)cccc1Nc1ncccc1C(=O)O	inactive
CC/C(=C(/CC)c1ccc(OP(=O)(O)O)cc1)c1ccc(OP(=O)(O)O)cc1	inactive
NC(=O)OCC(O)COc1ccc(Cl)cc1 (centres undefined)	inactive
CC(=O)Nc1ccc(OC(C)=O)cc1	inactive

SMILES	Potency
C[C@@H]1O[C@@H]1P(=O)(O)O	inactive
CC(C)CCCC(C)NC(C)C (centres undefined)	inactive
Cc1cc(C(=O)NCCc2ccc(S(=O)(=O)NC(=O)NN3CCCCCC3)cc2)no1	inactive
O=C(O)CN(CC(=O)O)CC1=CC2C(=CC1=O)Oc1cc(O)c(CN(CC(=O)O)CC(=O)O)cc1C21OC(=O)c2ccccc21 (centres undefined)	inactive
COc1ccc(/C=C/C(=O)O)cc1	inactive
COc1ccc(C(=O)c2ccc(C)cc2)c(O)c1	inactive
C=CC1=C(C(=O)O)N2C(=O)[C@@H](NC(=O)/C(=N/OCC(=O)O)c3csc(N)n3)[C@H]2SC1 (stereo in doubt)	inactive
C[Se]CC[C@H](N)C(=O)O	inactive
CCCCC[C@H](O)/C=C/[C@H]1[C@H](O)CC(=O)[C@@H]1CCCCCCC(=O)O	inactive
COc1cc(C)c(/C=C/C(C)=C/C=C/C(C)=C/C(=O)O)c(C)c1C	inactive
CC1(C)S[C@@H]2[C@H](NC(=O)C3(N)CCCCC3)C(=O)N2[C@H]1C(=O)O	inactive
CN[C@@H]1[C@@H](O)[C@@H](O[C@@H]2[C@@H](O)[C@H](O[C@H]3O[C@H](CN)[C@@H](O)[C@H](O)[C@H]3O)[C@@H](N)C[C@H]2NC(=O)C(O)CN)OC[C@]1(C)O (some centres undefined)	inactive
CC(C)[C@@H](N)C(=O)O	inactive
CC(C)CN(C[C@@H](O)[C@H](Cc1ccccc1)NC(=O)O[C@@H]1CCOC1)S(=O)(=O)c1ccc(N)cc1	inactive
CCCCCCCCCCCCCC(=O)OCC(COP(=O)([O-])OCC[N+](C)(C)C)OC(=O)CCCCCCCCCCCCC (centres undefined)	inactive
CNC(=O)[C@H](Cc1c[nH]c2ccccc12)NC(=O)[C@@H](CC(=O)NO)CC(C)C	inactive
N[C@H](CC(=O)O)C(=O)O	inactive

Source: PubChem BioAssay (NCATS)
